# Test results reported in ChEMBL document CHEMBL4513216, “Probing the Open Global Health Chemical Diversity Library for Multistage-Active Starting Points for Next-Generation Antimalarials” (ACS Infect Dis, 2020).
# The whole screen tested about 69,000 compounds, of which about 8,600 (12%) showed an effect of 50% or more. Shown is part of a subset that was picked to be rich in strong results.
# Test system: Plasmodium berghei
# Experiment: Screen against P. berghei liver stage (PbLuc), transformed with Luciferase, at 10uM
# Assay type: functional, HepG2
# Conditions: tested at 10 uM
row,SMILES,INHIBITION [%]
1,CC(=O)N1CCc2nc(-c3ccccc3)nc(NC(C)C)c2CC1,59.3
2,CN(C)CCN(C)c1ccc(-c2nc(COc3ccccc3)no2)cn1,41.3
3,COCCNc1nc(-c2ccc(S(=O)(=O)N3CCCCCC3)cc2)cs1,62.8
4,O=S(=O)(c1ccc(Cl)s1)N1CCCC(c2ncc[nH]2)C1 (centres undefined),50.4
5,CCS(=O)(=O)N1CCc2ccc(NC(=O)Nc3cccc(F)c3)cc21,91.4
6,COc1cccc(-c2nc(C)c(C(=O)N[C@H](CO)CC(C)C)s2)c1,-23.7
7,O=C(NCCOc1ccc(Cl)cn1)Nc1cccnc1,-24.7
8,Cc1cc(NC(=O)NC(C)(C)c2nc(C)c(C)s2)no1,29.1
9,Cc1cccc(NC2CCN(C(=O)Nc3cc(F)cc(F)c3)CC2)n1,90
10,CCOC(=O)c1cnn(C2CCN(C(=O)CC(C)(C)C)CC2)c1N,-17.4
11,CCn1nc(C)cc1NC(=O)CCn1nc(C)c2ccccc21,20.9
12,CCOC(=O)CN1CC(c2nc(-c3ccsc3)no2)C1,9.96
13,Cn1nc(C(=O)N2CC(Oc3nc4c(Cl)cccc4s3)C2)ccc1=O,29.6
14,Cn1cc(CCC(=O)NCc2ccccc2OC(C)(C)C)cn1,-1.3
15,CN1C(=O)C2(CCN(CCO)C2)c2ccccc21 (centres undefined),34.7
16,O=C(O)c1cc(S(=O)(=O)Nc2cccc3c2OCCO3)ccc1F,45.7
17,Cc1nc(O)cc(C2CCN(Cc3cccc(F)c3F)C2)n1 (centres undefined),25
18,COc1ccc([C@@H]2CN(Cc3cccnc3N)C[C@H]2NC(C)=O)cc1,23.9
19,CNCc1ccc(OCc2ccc3c(c2)OCCO3)cc1,-0.621
20,Cc1cc(C)cc(CN2CCN(Cc3cc(C#N)n(C)c3)CC2=O)c1,11.8
21,COC(=O)CCC(=O)N1CCc2[nH]nc(-c3ccc(F)c(F)c3)c2C1,15.9
22,COc1cnc(C2(O)CCN(C(=O)c3ccco3)CC2)c(OC)n1,29.3
23,CN(C)CCNCCC(Cc1ccccc1)C1CCOC(C)(C)C1 (centres undefined),23.1
24,O=C1COc2cc(C(=O)NS(=O)(=O)c3ccccc3F)ccc2N1,50.4
25,CCC(C)N(Cc1sccc1C)C(=O)c1ccc2cccnc2n1 (centres undefined),11.2
26,Cc1cnc2c(S(=O)(=O)NCC3CCOC3)cccc2c1 (centres undefined),3.15

row,SMILES,INHIBITION [%]
1,Cc1cc(Br)ccc1CNC(=O)C1(O)CCSCC1,19.1
2,COc1ccc(OC)c(CNCc2c(C(C)C)nn(C)c2N(C)C)c1,30.08
3,O=C(CCn1nc(C(=O)Nc2ccccc2)ccc1=O)Nc1nccs1,13.1
4,Cc1nn(C)c2nc(N3CCCC3c3nccs3)sc12 (centres undefined),49.9
5,Cc1cc(CN2CCN(Cc3ccc(C#N)cc3OC(F)F)CC2)no1,14.27
6,CC(C)Cc1nc(CN2CCN(CC(O)c3ccccc3)CC2)no1 (centres undefined),23.5
7,CCC(CCNCc1cnc(C2CCC2)s1)N1CCCC1=O (centres undefined),53.4
8,Cc1csc(C2(NCc3nc(-c4ccco4)no3)CCCC2)n1,62
9,Cc1nn(C)cc1NC(=O)CN1CCC(Oc2cnccn2)CC1,-2.09
10,CC(NC(N)=O)C(=O)NCc1ccc(Br)c(F)c1 (centres undefined),-31.1
11,O=C(CCc1ccccc1)C1CCCN(Cc2cncn2C2CC2)C1 (centres undefined),27.4
12,Cn1cc(CN2CCc3ccc(=O)n(CC4CC4)c3CC2)cn1,89.1
13,CC(C)CCN1Cc2c(C(=O)O)ncn2-c2ccccc2S1(=O)=O,31.8
14,CCN(CC1CCOC1)C(=O)c1ccn(-c2cc(C)ccc2OC)n1 (centres undefined),30.5
15,N#Cc1cccnc1N1CCCC(CO)(CCOc2ccccc2)C1 (centres undefined),23.8
16,CCOc1ccc(OCC)c(NCc2cc(C)on2)c1,71.2
17,CC(C)(C)C(=O)CN1CCc2ccccc2NCCC1=O,15.4
18,CCC1=N[C@@]2(CC[C@@H]3CN(Cc4ccccc4C)C[C@@H]32)C(=O)N1,37.8
19,O=C(c1ccncc1F)N1Cc2nc(CN3CCCCC3)oc2C1,51.2
20,NCCn1cc(C(=O)NCc2ccccc2Cn2cccn2)nn1,29.4
21,CN(C)Cc1nc(C2(NC(=O)Nc3cccc(F)c3)CCCC2)no1,38.2
22,CCC(C)NC(=O)Nc1cccc(OC)c1 (centres undefined),-32
23,CCNCCOc1ccc(-c2cc(N)nc3[nH]ccc23)cc1,59.5
24,N#Cc1cnc2cc(F)cc(F)c2c1NC1CCN(CC(N)=O)CC1,-71.1
25,COc1ccc(C(=O)N(C)Cc2nnc3ccccn23)c(OC)c1OC,-8.11
26,CO[C@H]1CN(Cc2c(C)ccc3ncccc23)CC[C@H]1N,-69.3

row,SMILES,INHIBITION [%]
1,O=C(C1CC1)N1CCC2(CCCN2Cc2ccc(F)cc2)CC1,13.7
2,c1ccc(COCCN2CCc3[nH]cnc3C2c2ccoc2)cc1 (centres undefined),9.63
3,COc1ccc2oc(C(C)NC(=O)NC3CCN(C)CC3)c(C)c2c1 (centres undefined),2.4
4,CCc1n[nH]c(C2CN(CCS(C)(=O)=O)CCO2)n1 (centres undefined),25.6
5,CCC(C)NC(=O)c1sccc1-n1cnnn1 (centres undefined),-5.22
6,Cc1ccc(C)c(CSc2nnc(C(N)C(C)C)o2)c1 (centres undefined),21.8
7,CC(=O)NCC(=O)N1Cc2nccn2CC(CN2CCCC2)C1 (centres undefined),28.4
8,N#CCSCCCN1CCN(C(=O)c2ccc(Cl)cc2)CC1,3.47
9,Cc1nc(C(=O)N2CCC(c3nnc(Cn4ccnc4)n3C)CC2)cs1,-19.5
10,CC(C)c1nc2n(n1)CC(NCC(=O)NCCC1=CCCCC1)CC2 (centres undefined),51.1
11,COc1ccc(CNCc2cn(C)nc2C)cc1,24.8
12,CCNc1nc(C)c(C(=O)N2CCN(c3ncccc3C)CC2)s1,-11.2
13,CCc1nc2c(c(NC3CC3)n1)CCN(C(=O)Cc1nonc1C)CC2,19.5
14,CN(Cc1nc(COc2ccccc2)no1)CC1Cc2ccccc2O1 (centres undefined),8.07
15,Cc1cc(C2CCCN2Cc2ccc(C(=O)Nc3nccs3)cc2)on1 (centres undefined),7.97
16,Cn1cccc1C(=O)N1CC2(CCN(C(=O)c3cccnc3)C2)C1,32.1
17,CCC(CO)N(Cc1ccc(F)cc1)Cc1c(C)nn(C)c1Cl (centres undefined),-8.66
18,O=C(NC1CCN(C(=O)C2CCCCC2)C1)c1ccncc1Cl (centres undefined),14.1
19,CC(C)c1ccc(CC2(C)Cc3cc(CC(=O)O)ccc3O2)cc1 (centres undefined),20.85
20,COCCN1C(=O)C[C@H]2[C@H]1CCN2C(=O)c1ccc[nH]1,26.3
21,CC(C)N1CC(C(=O)N2CCc3c(nc(CC4CC4)[nH]c3=O)C2)CC1=O (centres undefined),20.6
22,O=C1CCC2(CCCO2)CCN1Cc1noc(C2CCCC2)n1 (centres undefined),26.7
23,COc1cc(C)nc(N2CCN(C(=O)CN(C)C(C)C)CC2)n1,59.9
24,Fc1cccc(Cl)c1CN1CCC(c2n[nH]c3ncccc23)CC1,24.4
25,CN(C(=O)Nc1ccncc1)C1CCN(c2ccc(Cl)cc2)CC1,83.1
26,CN1CCCN(C(=O)c2ccn3ccnc3c2)CC1,-60.7

row,SMILES,INHIBITION [%]
1,O=C(c1ccc2c(c1)COC2)N1CCCC(n2cncn2)C1 (centres undefined),0.411
2,CN(C(=O)c1cc(Cl)c[nH]1)C1CCN(c2ccccn2)CC1,50.4
3,Cc1ccc(-c2noc(CN3CCOC(Cn4cccn4)C3)n2)cc1 (centres undefined),48.6
4,Cc1nn(C)c(C)c1S(=O)(=O)N1CC[C@@H]2O[C@@H](C)C[C@H]2C1,7.5
5,CC(C)c1noc(C(C)N2CCN(Cc3noc(C(C)(C)C)n3)CC2)n1 (centres undefined),-35.7
6,CCOC(=O)[C@@H]1[C@@H](c2ccccc2)CN2CCN(C(C)=O)C[C@H]12,51
7,Cc1nccn1CCCN1CCCC(c2ccccc2)C1 (centres undefined),49.4
8,c1ccc2c(c1)CC(N1CCCC(NCc3cccc4nonc34)C1)C2 (centres undefined),41.5
9,CCOCc1ccccc1NC(=O)NC1CCN(CC(F)(F)F)C1 (centres undefined),38.3
10,CC(C)NC(=O)CS(=O)(=O)Cc1coc(-c2ccc(F)cc2)n1,33.8
11,Cc1nn(C)cc1S(=O)(=O)NC1(CN2CCOCC2)CCCCC1,28
12,CCN(CC1CN(Cc2cccc(C#N)c2)CCO1)c1cccnn1 (centres undefined),58.5
13,O=C(c1cc2ccccc2[nH]1)N1CCCCC1Cn1cccn1 (centres undefined),48.1
14,O=C(NC1CC1)N1CC[C@@H](O)[C@@H]1Cc1ccccc1,-23.3
15,COc1ccc(-c2nnc(SC(C)C(=O)NC(C)(C)C)[nH]2)c(OC)c1 (centres undefined),82.5
16,O=C1N(Cc2cccc(F)c2F)CCCC1(O)CNCc1ccccc1 (centres undefined),40.4
17,COc1ccc(NC(=O)Cc2c(C)nn(C)c2C)cc1F,47.3
18,COc1cccc(C2=CCN(CCN3CCOC3=O)CC2)c1,9.37
19,CCOC(=O)C1(CCOC)CCCN(Cc2nccn2CC)C1 (centres undefined),62.2
20,O=C(NCc1ccccn1)C1=NN(c2ccccc2)C(=O)CN1,-170
21,CN(C)c1nccc(-c2cnc(N(C)C)[nH]c2=O)n1,13
22,Cc1cnn(C2CCCN(C(=O)c3ccc(N(C)C)nn3)C2)c1 (centres undefined),11.6
23,O=C([C@H]1CCCO1)N1CC[C@H](O)[C@@H]1Cc1cccnc1,39.4
24,c1ccc(Cc2nc(CNC3CCOC4(CCOCC4)C3)no2)cc1 (centres undefined),-40.7
25,CC(=O)c1cccc(OCCCC(=O)N(C)CCC(F)(F)F)c1,57.3
26,Cc1ccc(CN2CCN(c3cncc(N(C)C)n3)CC2=O)cc1C,56.3
